Reference: PubChem BioAssay (NCI)
About 83,000 compounds went through this panel and 20% of them were active in at least one assay; those are over-represented in the sample as a whole.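 96-well plates, one dose, 48 hours. Percent growth reported; active if below 10.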 Values without a mark were called inactive. Calls of active or inactive are those of the source.

What was measured:
Experiment in all cases: NCI-60 one-dose screen, 48 h (100 = growth as untreated, 0 = no growth, -100 = all killed)
Conditions in all cases: 10 µM unless noted
[1] = tested on: MOLT-4 leukemia
[2] = tested on: OVCAR-8 ovarian
[3] = tested on: OVCAR-5 ovarian
[4] = tested on: OVCAR-4 ovarian
[5] = tested on: SK-OV-3 ovarian
[6] = tested on: IGROV1 ovarian
[7] = tested on: OVCAR-3 ovarian
[8] = tested on: HS 578T breast
[9] = tested on: NCI/ADR-RES ovarian
[10] = tested on: T-47D breast
[11] = tested on: BT-549 breast
[12] = tested on: MDA-MB-435 melanoma
[13] = tested on: SW-620 colon
[14] = tested on: MCF7 breast
[15] = tested on: HCT-116 colon
[16] = tested on: HCC-2998 colon
[17] = tested on: KM12 colon
[18] = tested on: RPMI-8226 leukemia
[19] = tested on: SR leukemia

SMILES	growth [1] [%]	growth [2]	growth [3]	growth [4] [%]	growth [5]	growth [6]	growth [7]	growth [8]	growth [9] [%]	growth [10]	growth [11]	growth [12] [%]	growth [13] [%]	growth [14]	growth [15]	growth [16] [%]	growth [17]	growth [18]	growth [19]
CC1(C)N=C(N)N=C(N)N1c1ccc(CCC(=O)Nc2ccc(S(=O)(=O)F)cc2)c(Cl)c1	33	-11.8% (active)	29%	52.9	64.5%	-43.3% (active)	58.9%	59.9%	58.4	70.5%	51%	37.7	24.8	15.1%	26.8%	14.3	12.2%	–	–
COC[C@@H]1C[C@@]2(C)[C@@H](CC[C@@H]3[C@@H]2CC[C@@]2(C)[C@H]3CC[C@]2(C)O)CC1=O	90.4	95.8%	97.9%	101	98.7%	98.9%	106%	–	101	88.2%	89.1%	108	110	92.7%	96%	94.9	101%	84.5%	–
C/C1=C/C(=O)O[C@@H]2C[C@@H](CC[C@H](C)/C=C\C=C\CC1)O[C@@](O)([C@@H]1CSC(=O)N1CO)C2	33.4	42.8%	-3.16% (active)	20.4	-14.1% (active)	–	-7.34% (active)	-48.7% (active)	47.6	56.8%	-13.3% (active)	32	53.2	56.8%	27.2%	34.7	62%	50.7%	–
CN(C)CC(C(=O)Cc1ccccc1)c1ccccc1 (stereo not drawn)	78	34%	133%	91.7	124%	84.8%	6.54% (active)	–	76.5	-37.8% (active)	76.3%	26.8	20.6	1.13% (active)	2.48% (active)	116	-1.54% (active)	-4.6% (active)	–
CN1C(=O)C(=Cc2cn(Cc3ccccc3)c3ccccc23)C(=O)N(C)C1=O	96.8	90.5%	-6.96% (active)	49.8	51.8%	–	71.2%	86.8%	89	42.8%	88.9%	102	79.7	64%	71%	81.8	102%	35.9%	–
CCOC(=O)N1CC1	–	101%	97.1%	93.1	111%	93.5%	111%	112%	98	114%	109%	97.1	103	102%	98.4%	150	107%	91.2%	-20.9% (active)
